Laboratory results published in PubChem BioAssay (NCI).
Several values for one entry are separate records, joined by “and”; a condition that tells them apart may be missing. Equal values may be shown once. This is part of a sample that, as a whole, favours compounds with a hit. Of some 83,000 tested, about 20% had one in any assay.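 48-hour exposure, single concentration, 96-well plates; percent growth endpoint where 0 means no net growth. Active: below 10.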 Activity calls are given as the source filed them.

Experiments:
Test in all cases: NCI-60 one-dose screen, 48 h (100 = growth as untreated, 0 = no growth, -100 = all killed)
Details in all cases: 10 µM unless noted
HCT-15 colon = test system: HCT-15 colon
HT29 colon = test system: HT29 colon
SNB-75 CNS = test system: SNB-75 CNS
SNB-19 CNS = test system: SNB-19 CNS
U251 CNS = test system: U251 CNS
PC-3 prostate = test system: PC-3 prostate
SK-MEL-5 melanoma = test system: SK-MEL-5 melanoma
UACC-62 melanoma = test system: UACC-62 melanoma
LOX IMVI melanoma = test system: LOX IMVI melanoma
SK-MEL-28 melanoma = test system: SK-MEL-28 melanoma
SK-MEL-2 melanoma = test system: SK-MEL-2 melanoma
SN12C renal = test system: SN12C renal
UO-31 renal = test system: UO-31 renal
TK-10 renal = test system: TK-10 renal
ACHN renal = test system: ACHN renal
CAKI-1 renal = test system: CAKI-1 renal
A498 renal = test system: A498 renal
HL-60(TB) leukemia = test system: HL-60(TB) leukemia
EKVX NSCLC = test system: EKVX NSCLC
CCRF-CEM leukemia = test system: CCRF-CEM leukemia

Row | Compound | growth (HCT-15 colon) | growth (HT29 colon) | growth (SNB-75 CNS) | growth (SNB-19 CNS) | growth (U251 CNS) | growth (PC-3 prostate) | growth (SK-MEL-5 melanoma) | growth (UACC-62 melanoma) | growth (LOX IMVI melanoma) | growth (SK-MEL-28 melanoma) | growth (SK-MEL-2 melanoma) | growth (SN12C renal) | growth (UO-31 renal) | growth (TK-10 renal) | growth (ACHN renal) | growth (CAKI-1 renal) | growth (A498 renal) | growth (HL-60(TB) leukemia) | growth (EKVX NSCLC) | growth (CCRF-CEM leukemia)
1 | c1ccc2c(c1)O[As](O[As]1Oc3ccccc3O1)O2 | 29.9% (inactive) | 24.8% (inactive) | 1.6% (active) | 82.9% (inactive) | 1.07% (active) | 36.9% (inactive) | 20.7% (inactive) | 43.8% (inactive) | 30.9% (inactive) | 44.4% (inactive) | 5.79% (active) | 40.2% (inactive) | 32.2% (inactive) | 61.6% (inactive) | 59.3% (inactive) | 16.5% (inactive) | 27.5% (inactive) | -28.3% (active) |  | 
2 | CCCCCCCCCCCCCCCC[N+](C)(C)C | -37.7% (active) and 23.9% (inactive) | -64% (active) and -42.4% (active) | -77.5% (active) and -23.3% (active) | -71.2% (active) and -40.6% (active) | -75.5% (active) and -94.2% (active) | -40.8% (active) and -32.8% (active) | -94.6% (active) and -73.7% (active) | -63% (active) and 25.6% (inactive) | -71.6% (active) and -73.9% (active) | -74.7% (active) and 25.6% (inactive) | -67.6% (active) and -2.51% (active) | -87.8% (active) | -82.3% (active) and 62.9% (inactive) |  |  | -58.7% (active) and 18.4% (inactive) | -58% (active) and 25.3% (inactive) | -66.6% (active) and -38.9% (active) | -51.6% (active) and 29.3% (inactive) | -51.4% (active) and 1.36% (active)
3 | CO[C@@H]([CH2][Hg][O]C(=O)c1ccccc1)[C@@H]([CH2][Hg][O]C(=O)c1ccccc1)OC | -93.1% (active) | 95.7% (inactive) | 85.6% (inactive) | 96.5% (inactive) | 93.3% (inactive) | 88.7% (inactive) | 86.5% (inactive) | 95.2% (inactive) | 36% (inactive) | 112% (inactive) | 105% (inactive) | 98.2% (inactive) | 88.8% (inactive) |  | 99% (inactive) | 94.3% (inactive) | 117% (inactive) | 64.9% (inactive) | 110% (inactive) | -6.61% (active)
4 | ClC1OC(Cl)(Cl)C(Cl)(Cl)OC1(Cl)Cl (centres undefined) | 106% (inactive) | 103% (inactive) | 88.3% (inactive) | 112% (inactive) | 103% (inactive) | 104% (inactive) | 100% (inactive) | 104% (inactive) | 108% (inactive) | 106% (inactive) | 113% (inactive) | 95.1% (inactive) | 81.4% (inactive) |  | 99.7% (inactive) | 99% (inactive) | 131% (inactive) | 125% (inactive) | 100% (inactive) | 
5 | CCN1C(=O)NC(=O)C(C)(N2C(=O)c3c(F)c(F)c(F)c(F)c3C2=O)C1=O (centres undefined) | 5.26% (active) | 6.44% (active) | 64.6% (inactive) | 49.3% (inactive) | -25.4% (active) | 12.3% (inactive) | 54.1% (inactive) | 10.4% (inactive) | -13.9% (active) | -45.5% (active) | 16.8% (inactive) | 33.6% (inactive) | 25.1% (inactive) |  |  | -46.7% (active) | 99.2% (inactive) | -70.3% (active) | 104% (inactive) | 19.5% (inactive)
6 | COc1ccc(N(CC(=O)NCCC[Te]c2ccccc2)C(=O)c2ccccc2)cc1 | 9.28% (active) | -25.5% (active) | 69.5% (inactive) | 36.2% (inactive) | 14.4% (inactive) | 7.26% (active) | 55.2% (inactive) | 84.1% (inactive) | 32.8% (inactive) | 145% (inactive) | 101% (inactive) | 19.9% (inactive) | 12.9% (inactive) |  | 87.7% (inactive) | 84.9% (inactive) | 16.1% (inactive) | 36.9% (inactive) | 2.14% (active) | 15.1% (inactive)
7 | N#CCCc1ccccc1 | 98.3% (inactive) | 104% (inactive) | 86.3% (inactive) | 97.7% (inactive) | 105% (inactive) | 108% (inactive) | 99.6% (inactive) | 97.2% (inactive) | 102% (inactive) | 108% (inactive) | 121% (inactive) | 103% (inactive) | 85% (inactive) | 113% (inactive) |  | 98.2% (inactive) |  | 103% (inactive) | 103% (inactive) | 96.2% (inactive)
8 | COC(=O)CCP(CCC(=O)OC)c1ccccc1 | 106% (inactive) | 106% (inactive) | 89.5% (inactive) | 119% (inactive) | 99.3% (inactive) | 99.9% (inactive) | 103% (inactive) | 97.9% (inactive) | 100% (inactive) | 103% (inactive) | 110% (inactive) | 99.5% (inactive) | 91.4% (inactive) |  | 108% (inactive) | 94.6% (inactive) | 123% (inactive) | 98.5% (inactive) | 93.9% (inactive) | 109% (inactive)
9 | C#Cc1cccc(Nc2nc(Cl)nc3cc(NC(=O)CF)ccc23)c1 | 35.4% (inactive) | 16.1% (inactive) | 61.2% (inactive) | 89% (inactive) | 79.3% (inactive) | 57.8% (inactive) | 37.3% (inactive) | 72.9% (inactive) | 65.2% (inactive) | 73.2% (inactive) | 66% (inactive) | 91.9% (inactive) | 74% (inactive) | 85.7% (inactive) |  | 55.8% (inactive) | 87.4% (inactive) | 90.3% (inactive) | 71.4% (inactive) | 93.4% (inactive)
10 | O=C(CBr)OCCOC(=O)CBr | 72.4% (inactive) | 92.5% (inactive) | 91.2% (inactive) | 104% (inactive) | 87.4% (inactive) | 84.1% (inactive) | 99.3% (inactive) | 81.4% (inactive) | 37.1% (inactive) | 79.5% (inactive) | 103% (inactive) | 58% (inactive) | -92.4% (active) | 130% (inactive) |  | 33.5% (inactive) | 150% (inactive) | 42.4% (inactive) | 101% (inactive) | -15.5% (active)
11 | CC[C@H](C)[C@H](NC(=O)[C@H]1CCCCN1C)C(=O)N(C)[C@H](C(=O)NC12CC(C(=O)N[C@@H](Cc3ccccc3)C[C@H](C)C(=O)OC)(C1)C2)C(C)C | 101% (inactive) | 87.3% (inactive) | 92.7% (inactive) | 100% (inactive) | 96.7% (inactive) | 100% (inactive) | 101% (inactive) | 102% (inactive) | 92.1% (inactive) | 110% (inactive) | 89.3% (inactive) | 99% (inactive) | 95.1% (inactive) | 98.4% (inactive) |  | 95.9% (inactive) | 112% (inactive) | 114% (inactive) | 102% (inactive) | 103% (inactive)
12 | CCOP(=O)(NC)OCC | 112% (inactive) | 109% (inactive) | 103% (inactive) | 102% (inactive) | 107% (inactive) | 85.4% (inactive) | 100% (inactive) | 108% (inactive) | 102% (inactive) | 104% (inactive) | 124% (inactive) | 106% (inactive) | 92.2% (inactive) | 129% (inactive) |  | 111% (inactive) | 74.3% (inactive) | 73.9% (inactive) | 146% (inactive) | 93.4% (inactive)
13 | O=C1NC(=O)C(=Cc2ccccc2)C(=O)N1 | 98.6% (inactive) and 106% (inactive) | 105% (inactive) and 99% (inactive) | 105% (inactive) and 96.5% (inactive) | 106% (inactive) | 97.4% (inactive) and 92.2% (inactive) | 81% (inactive) and 96.2% (inactive) | 109% (inactive) and 100% (inactive) | 90.3% (inactive) and 105% (inactive) | 94% (inactive) and 97.1% (inactive) | 104% (inactive) and 115% (inactive) |  | 89.7% (inactive) and 102% (inactive) | 93.5% (inactive) | 106% (inactive) and 102% (inactive) |  | 84.2% (inactive) and 103% (inactive) | 128% (inactive) and 94.2% (inactive) | 68.3% (inactive) and 105% (inactive) | 98.4% (inactive) and 101% (inactive) | 90.7% (inactive) and 107% (inactive)
14 | CSc1cc(/C=C(\C)[C@@H]2C[C@@H]3O[C@]3(C)CCC[C@H](C)[C@H](O)[C@@H](C)C(=O)C(C)(C)[C@@H](O)CC(=O)O2)n(CCNC(=O)OC(C)(C)C)n1 | 37.1% (inactive) | 28.2% (inactive) | 43.9% (inactive) | 70.4% (inactive) | 67.2% (inactive) | 39% (inactive) | 38.4% (inactive) | 43.8% (inactive) | 51.1% (inactive) | 79% (inactive) |  | 84% (inactive) | 55.5% (inactive) |  | 77.8% (inactive) | 46.4% (inactive) | 56.6% (inactive) | 8.76% (active) | 78.3% (inactive) | 63.9% (inactive)
